hgDAF12 agonist – H. glycines DAF-12 receptor agonists, primary screen, cell-based, luminescence, HEK293, GAL4 fusion, UAS-luciferase; Nuclear hormone receptor DAF-12 (Heterodera glycines), GAL4 fusion; HEK293 GAL4-hgDAF12 UAS-luciferase reporter, agonist luminescence; normalized to butyrate control; activation, % at 6.8 µM; 1.8% of 370,000 active;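 active = activation above a cutoff set at the mean of all screened compounds plus 3 SD, cut at about 10% in these data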;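 also: 0% = DMSO wells and 100% = sodium butyrate wells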
ssDAF12 agonist – S. stercoralis DAF-12 nuclear receptor activators, primary screen, cell-based, luminescence, HEK293, GRIP1 co-expression, lit1-tk-luc; Nuclear hormone receptor DAF-12 (Strongyloides stercoralis); HEK293 ssDAF-12/GRIP1 lit1-tk-luc reporter; % of 3 µM dafachronic acid response; activation, % at 6.8 µM; 1% of 370,000 active; AID 652126, 2013;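 active = activation above the mean over all tested compounds plus 3 SD, cut at about 0.9% in these data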;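 also: 0% = DMSO-only wells and 100% = 3 µM delta7-dafachronic acid wells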
hcDAF-12 act – H. contortus DAF-12 nuclear receptor activators, primary screen, cell-based, luminescence, HEK293, lit1-tk-luc reporter; HEK293 hcDAF-12 lit1-tk-luc reporter; 0% DMSO, 100% Δ7-dafachronic acid; activation, % at 6.8 µM; 1.4% of 370,000 active;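 active = activation above the mean of all tested compounds plus 3 SD, cut at about 5.5% in these data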;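 also: 100% = response to 3 µM Δ7-dafachronic acid high control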
DAX1 inh-1 – DAX1 (NR0B1) inhibitors on StAR promoter, primary screen, cell-based, luminescence, SF-1 (NR5A1), full-length DAX-1; HEK293T StAR-luciferase reporter, SF-1/DAX-1 repression relief; inhibition, % at 6.8 µM; 1.1% of 370,000 active; AID 652010, 2013;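 active = inhibition above the mean over all tested compounds plus 3 SD, cut at about 3.6% in these data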;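 also: 0% = DAX-1 cells with DMSO and 100% = cells lacking DAX-1 with DMSO; higher inhibition means more luminescence from relief of DAX-1 repression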
DAX1 inh-2 – DAX1 (NR0B1) inhibitors, primary screen, cell-based, HEK293, Gal4-DAX1, luciferase luminescence. Nuclear receptor subfamily 0 group B member 1 (Homo sapiens), P51843. HEK293 Gal4-DAX1 luciferase reporter. inhibition, % at 6.75 µM. 0.99% of 340,000 active. AID 504766, 2011;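 active = inhibition above the mean over all tested compounds plus 3 SD, cut at about 4.2% in these data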;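 also: 0% = DAX1-transfected cells with DMSO and 100% = empty-vector control cells with DMSO; inhibition shows as a rise in luminescence from relieved DAX1 repression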
hgDAF12 conf – H. glycines DAF-12 receptor agonists, confirmation, cell-based, luminescence, HEK293, GAL4-LBD fusion; shares compounds with hgDAF12 agonist; HEK293 GAL4-hgDAF12 luciferase reporter, agonist mode; percent of butyrate response; activation, % at 6.8 µM; 80% of 3,300 active; AID 743050, 2013;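 active = mean activation over triplicate wells above the hit cutoff derived from the earlier primary screen, cut at about 11% in these data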;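 also: 0% = DMSO low control and 100% = 2 mM sodium butyrate high control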
LXRb DAF12 ctr – LXR agonists, Gal4 luciferase reporter, confirmation, counter-screen for hgDAF-12 agonist project, cell-based, luminescence, HEK293, H. glycines campaign; shares compounds with hgDAF12 agonist; 24 h; activation, % at 6.8 µM; 3,300 tested, under 10 active;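 active = mean activation of the triplicate above a set limit carried over from the primary screen, none filed active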
Target sequence (P55055 whole entry, looked up, the tested form may be a part): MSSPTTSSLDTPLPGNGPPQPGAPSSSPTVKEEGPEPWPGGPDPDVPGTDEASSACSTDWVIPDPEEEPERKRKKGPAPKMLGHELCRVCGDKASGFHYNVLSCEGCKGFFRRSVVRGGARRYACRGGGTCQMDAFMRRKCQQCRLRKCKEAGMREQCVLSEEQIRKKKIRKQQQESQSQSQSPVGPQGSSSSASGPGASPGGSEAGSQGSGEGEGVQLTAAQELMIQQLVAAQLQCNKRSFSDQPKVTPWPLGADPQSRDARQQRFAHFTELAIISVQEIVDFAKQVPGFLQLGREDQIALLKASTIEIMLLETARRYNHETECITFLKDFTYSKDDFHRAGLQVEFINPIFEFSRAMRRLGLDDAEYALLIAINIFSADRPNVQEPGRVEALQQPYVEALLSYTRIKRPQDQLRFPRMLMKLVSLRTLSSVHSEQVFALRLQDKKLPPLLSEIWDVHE
Numbers without * were called inactive; · = no result shown. Hits are enriched below; roughly 4.1% of the tested compounds scored in any of these assays.

SMILES	hgDAF12 agonist	ssDAF12 agonist	hcDAF-12 act	DAX1 inh-1	DAX1 inh-2	hgDAF12 conf	LXRb DAF12 ctr
CCOc1ccc2nc(NC(=O)COC)sc2c1	14*	1	2	4.5*	0	16*	1
C/C(=N\Nc1nccnc1Cl)c1ccc([N+](=O)[O-])cc1	15*	1	4	2	1	2	0
O=C(Nc1ccccc1)C1CCN(C(=O)c2ccc([N+](=O)[O-])cc2)CC1	0	-1	-1	0	-1	·	·
Fc1ccccc1NC(=S)N/N=C/c1ccccc1Br	16*	1	4	4.3*	1	12*	1
CCOC(=O)[C@]12CCC=C1N(Cc1cccc3ccccc13)C(=O)[C@H](CC(=O)NCCCN1CCCC1=O)C2	-1	0	0	0	·	·	·
Cc1nc(CCNS(=O)(=O)c2cccs2)cs1	2	-1	0	1	1	·	·
COc1ccc(/C=C/C(=O)Nc2ccccc2)cc1OC	17*	0	2	3	0	10	0
COc1ccc(CC2(CO)CCN(Cc3cnn(-c4ccccc4)c3)CC2)cc1	-4	-2	-2	-1	-1	·	·
O=C1C(NC(=O)N2c3ccccc3C=Cc3ccccc32)CCCCN1Cc1cccc(C(F)(F)F)c1 (centres undefined)	-1	-2	0	-1	·	·	·
CCc1nc2ccc(C(=O)N3CCN(c4ccccc4)CC3)cn2c1N(C)CCCc1ccccc1	-4	-2	0	0	·	·	·
CN1C(=O)C[C@@](C#N)(C(=O)Nc2nc3ccc(F)cc3s2)[C@H]1c1ccccc1	-4	-1	-2	-1	·	·	·
N#C/C(=C(/O)c1ccco1)c1nc2ccccc2[nH]1	22*	1.2*	1	3.9*	5.0*	23*	0
CCOC(=O)N1CCN(C(=O)CSCc2ccccc2Cl)CC1	5	-1	2	0	1	·	·
CC(NC(=O)COC(=O)/C=C/c1ccc([N+](=O)[O-])cc1)c1ccccc1 (centres undefined)	0	-2	1	0	-1	·	·
COc1cc(C(=O)NNC(=O)c2ccc(NC(=O)C(C)(C)C)cc2)cc(OC)c1OC	2	-2	2	1	2	·	·
c1ccc(OCCSc2nnnn2-c2ccccc2)cc1	16*	0	4	3	2	19*	1
O=C(Nc1ccccc1C(=O)Nc1ccc(Br)cn1)c1ccccc1Cl	1	-2	-2	-1	-1	·	·
O=C(Nc1nccs1)c1cn2ccccc2n1	15*	0	5.8*	4	0	14*	1
COc1ccc(S(=O)(=O)N2CCOCC2)cc1NC(=O)CN1C(=O)NC2(CCCCC2C)C1=O (centres undefined)	-2	-1	1	0	-1	·	·
Cc1cccc(OCCCC(=O)Nc2nc3ccccc3[nH]2)c1	14*	-1	0	0	-1	7	0
COC(=O)c1ccc2nc(NC(=O)C(C)C)sc2c1	14*	0	2	3	1	15*	1
COc1cc(CN2C[C@@H](CO)O[C@@H](n3cnc4c(NC5CCCC5)ncnc43)C2)cc(OC)c1OC	2	-1	-2	0	·	·	·
O=C(Nc1ccn(-c2ccccc2)n1)c1ccccc1Br	20*	0	0	1	2	5	0
COc1cc(/C=N/NC(=O)c2ccccn2)cc2c1OCO2	14*	0	3	2	3	7	0
O=S1(=O)c2ccc(N3CCC[C@@H]3CO)cc2O[C@H]2CCN1C2	-3	-1	2	0	·	·	·
SMILES	hgDAF12 agonist	ssDAF12 agonist	hcDAF-12 act	DAX1 inh-1	DAX1 inh-2	hgDAF12 conf	LXRb DAF12 ctr
CCn1cnc2sc(-c3ccccc3)cc2c1=O	17*	0.9*	4	2	1	16*	1
O=C(Nc1cccc([N+](=O)[O-])c1)Nc1ccc2c(c1)OCCO2	13*	0	4	2	3	17*	1
O=c1c2ccccc2n(Cc2ccno2)n1[C@@H](Cc1ccccc1)Cn1cc(C2CCCC2)nn1	-3	-2	-3	-1	·	·	·
Cc1cccc2sc(NC(=O)c3cc(S(=O)(=O)N(C)C)ccc3N3CCCC3)nc12	3	-1	1	0	0	·	·
O=C(OCc1cn(Cc2cccc(F)c2)nn1)N1CCCCC1	-2	-1	-2	0	·	·	·
COc1cc(C(=O)c2cocc2C(=O)c2ccc3c(c2)OCO3)cc(OC)c1OC	0	-1	-1	-1	0	·	·
Nc1ccccc1SCc1cn2cccnc2n1	14*	0	4	1	2	4	0
O=C(O)c1ccc(NC(=O)C2C3CCC(O3)C2C(=O)O)cc1 (centres undefined)	14*	1.4*	6.0*	1	1	3	0
CCN(CC)c1ccc(/C=C(\C#N)c2ccccn2)cc1	·	·	·	·	-2	·	·
Cc1ccsc1/C=N/NC(=O)c1sccc1C	13*	1.6*	7.2*	3.7*	3	18*	1
CCOc1ccc(OCc2cccc(C(=O)N3CCCCCC3)c2)cc1	16*	0	5	3.8*	-6	16*	1
O=C(CNC(=O)c1ccc(-c2ccccc2)cc1)OCc1ccc(Br)cc1	13*	0	2	0	0	6	0
Cc1cccc(OCC(=O)Nc2nonc2NC(=O)COc2cccc(C)c2)c1	0	-1	-1	0	0	·	·
Clc1ccccc1C=NNc1ccccn1	2	1	2	1	3	·	·
OCCNc1nc(Nc2cccc(O)c2)nc2ccccc12	5	-1	-3	-1	-1	·	·
Cc1ccc(-c2nc(-c3cccnc3)no2)cc1	14*	0	3	3	3	18*	1
O=C(NNC1=C(C(=O)C(F)(F)F)CCC1)c1cccc(O)c1	13*	0	2	4.3*	3	6	0
Cc1ccc(Nc2ncnc(N)n2)cc1	19*	-1	2	0	0	5	0
Cc1ccccc1NC(=O)c1cnc2ccccn2c1=O	16*	0	4	4.2*	-1	16*	1
CCNC(=S)Nc1ccc(-c2nc3ccccc3[nH]2)cc1	14*	-1	2	4.4*	4	17*	1
Cc1cnc(CNc2nc3cc(-c4ccccc4C)sc3c(=O)n2C)cn1	-1	-1	-2	-1	·	·	·

Source: PubChem (The Scripps Research Institute Molecular Screening Center)
